Cl transport mod: modulates chloride dependent transport by human KCC2. 190,000 compounds, 2.2% hits. KCC2 cells, thallium flux FluoZin-2 fluorescence. B-score of Tl+ flux slope (higher = more flux/activation; lower = inhibition) at 10 µM. Q9H2X9;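 active = thallium flux slope and its plate-corrected score both differing from the plate sample mean at a set confidence after two filtering rounds, in either direction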;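 note: slope of fluorescence scaled to starting intensity during 10 to 20 s after thallium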
WT yeast gro inh: growth inhibition of WT yeast, mitochondrial fusion screen; mitochondrial fusion phenotypic screen, WT strain; inhibition, % at 10 µM; 190,000 compounds, 2.1% hits; AID 1362; in the data active = inhibition above about 58%; tested in S. cerevisiae
Calpain2 inh: inhibitors of pig calpain II; purified calpain II, fluorogenic peptide substrate, 30 min; 220,000 compounds, 0.37% hits; AID 1236; inhibition, % at 16 µM;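 active = inhibition above about 50%, limit read from the data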
ROMK mod: modulates human ROMK potassium channel activity. P48048. Tet-inducible ROMK, thallium flux fluorescence; actives lie on both sides. B-score at 10 µM. 130,000 compounds, 2% hits. AID 1918;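 active = signal ratio slope over the read window, or its plate-corrected B-score, at least 3 SD from the plate mean, either direction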;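 note: B-score of the F/F0 ratio slope over 7 to 12 s after thallium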
Target sequence (P48048 whole entry, looked up): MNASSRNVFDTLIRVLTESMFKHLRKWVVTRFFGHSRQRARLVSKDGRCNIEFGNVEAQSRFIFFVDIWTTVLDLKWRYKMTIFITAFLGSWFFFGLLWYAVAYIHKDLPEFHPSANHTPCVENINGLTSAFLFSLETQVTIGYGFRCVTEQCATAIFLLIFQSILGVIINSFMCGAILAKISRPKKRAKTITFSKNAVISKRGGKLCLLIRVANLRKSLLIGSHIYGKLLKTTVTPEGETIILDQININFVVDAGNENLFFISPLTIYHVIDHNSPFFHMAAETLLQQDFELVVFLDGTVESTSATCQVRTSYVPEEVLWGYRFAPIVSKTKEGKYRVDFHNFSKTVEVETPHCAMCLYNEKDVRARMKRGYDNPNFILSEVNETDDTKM
Lmaj promast: reduces viability of Leishmania major promastigotes; inhibition, % at 10 µM; 200,000 compounds, 9% hits; AID 1063; resazurin fluorescence viability; in the data active = inhibition above about 50%;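 note: promastigotes grown with compound for 44 hours at 28 °C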
An asterisk follows results filed as active; . = no result given. The list is not random: actives were taken first. Their share in the collection is about 12%.

SMILES | Cl transport mod | WT yeast gro inh | Calpain2 inh | ROMK mod | Lmaj promast
CC(C)(C)c1cc(-c2csc(Nc3ccccc3)[n+]2Cc2ccc(C(=O)O)cc2)cc(C(C)(C)C)c1O | -1.8 | . | 0 | 0.027 | .
O=[N+]([O-])c1ccc(-n2nnnc2-c2ccccc2)cc1 | -0.036 | -4 | -17 | -0.24 | 7
CCOc1cc(CN2CCC(CO)(Cc3cccc(C(F)(F)F)c3)CC2)ccc1OC | -0.37 | 5 | 12 | -1.8 | 85*
COC(=O)c1ccc(N=NN2CCCCC2)cc1 | 1.2 | 6 | -6 | -0.55 | -6
O=C(NC(NCc1cccnc1)C(Cl)(Cl)Cl)c1cccc2ccccc12 (stereo not drawn) | 0.17 | -3 | -2 | -0.75 | 84*
CSc1ccc(NC(=O)c2cccnc2)cc1C#N | -1.3 | 11 | 19 | -0.0092 | 2
COc1ccc(/C=N/n2c(SC)nnc(C(C)(C)C)c2=O)c(OC)c1 | 1.2 | -11 | -59 | . | -2
COc1cc(NS(=O)(=O)c2ccc(NC(=S)NC(=O)c3sc4cc(F)ccc4c3Cl)cc2)nc(OC)n1 | -2.1 | 1 | 20 | . | -9
CCCCn1c(=O)[nH]c(=O)c2c1nc(-c1ccccc1F)n2Cc1ccccc1 | -2.7 | 8 | 32 | 0.33 | 45
C=C(C)C1CC=C(C)/C(=N/NC(=O)c2ccc(NC(=O)CCC)cc2)C1 (stereo not drawn) | -0.27 | 14 | -5 | 1.2 | 100*
CC(=O)c1c(N)[nH]c(-c2ccccc2)nc1=S | . | -2 | -14 | 4.4* | 8
CN(C)c1ccc(-c2nc3n(n2)C(c2cccnc2)C2=C(CC(C)(C)CC2=O)N3)cc1 (stereo not drawn) | -1.1 | 46 | 6 | . | 92*
COc1ccccc1NS(=O)(=O)c1cccc(C(=O)OCc2nc3ccccc3s2)c1 | -2.2 | 37 | 20 | -0.71 | 90*
NC(N)=NC1=NC(=O)C(Cc2ccccc2)S1 (stereo not drawn) | 0.54 | -8 | 7 | 0.57 | -7
S=C(NC1CCCCC1)N1CCN(C2CCCCC2)CC1 | 0.0056 | 11 | 18 | -2.8 | 91*
COc1ccc(C)cc1NC(=O)COC(=O)c1ccc(OCc2ccc(Cl)cc2Cl)c(OC)c1 | -1.3 | 1 | 18 | -0.94 | 34
O=C(CSc1nc2ccccc2[nH]1)NCCc1ccc(Cl)cc1 | -1.7 | 4 | 13 | . | 56*
COc1ccc(-c2c[n+]3c(n2-c2ccccc2)CCCCC3)cc1 | -0.39 | -1 | 21 | . | 99*
CC1=CC(C)(C)N(C(=O)CN2C(=O)c3ccccc3C2=O)c2ccc(C)cc21 | . | 19 | 7 | . | 16
Cc1cccc(NC(=S)N2CCC(N(C)CC3CCCO3)CC2)c1C (stereo not drawn) | 0.55 | -20 | 10 | . | 82*
Cc1cccc(NC(=S)N(CCCN2CCOCC2)C(C)c2cc3ccccc3o2)c1C (stereo not drawn) | -2.4 | 4 | -18 | -1.4 | 80*
COc1ccc(S(=O)(=O)N(CC(=O)Nc2ccc(S(=O)(=O)N3CCOCC3)cc2)Cc2ccc(F)cc2)cc1 | 0.18 | 4 | 23 | -0.39 | 97*
Cc1cc(C)cc(OCC(=O)NC2CCCc3ccccc32)c1 (stereo not drawn) | -1.1 | 8 | 19 | . | 8
Cc1ccc2cc(C(c3nnnn3C3CCCC3)N3CCN(c4ccccc4)CC3)c(=O)[nH]c2c1 (stereo not drawn) | . | -7 | -49 | -0.3 | 76*
O=C(Nc1nc2c(s1)CCCC2)c1ccc(S(=O)(=O)N2CCCc3ccccc32)cc1 | . | 0 | -21 | 0.93 | 98*
SMILES | Cl transport mod | WT yeast gro inh | Calpain2 inh | ROMK mod | Lmaj promast
CN(C)CCNCCCOc1ccccc1-c1ccccc1 | -0.4 | -1 | -19 | -0.22 | 98*
CN(C)CCOCCSc1ccc(Cl)cc1 | 0.64 | 3 | 9 | -0.94 | 98*
CC(C)(C)NC(=O)Cn1c(=O)c(=O)n(Cc2ccccc2)c2ccc(Cl)cc21 | -0.44 | -12 | -20 | . | 58*
Cc1cc(C)c2c(n1)nn1c(NCCCN3CCOCC3)cc(C)nc21 | . | . | . | 1.7 | 1
CCNc1nc(CC)nc2c1oc1ccccc12 | -0.43 | 19 | -8 | . | 57*
O=C(O)c1cc(N/N=C/c2ccc(N3CCOCC3)s2)ccc1Cl | -0.25 | -5 | -1 | 0.78 | 36
CC(NC(=O)c1ccccc1)c1ccc(Br)cc1 (stereo not drawn) | 0.82 | -16 | 21 | 0.031 | 55*
CN(C)CCN1CC(O)=C(c2nc3ccccc3s2)C1=N | -1.2 | . | 1 | . | .
CC(C)c1nc(N2CCOCC2)c(C#N)c2c1CCCC2 | . | 74* | -265 | . | 3
Cc1cccn2cc(CCNS(=O)(=O)c3cccs3)nc12 | -0.47 | . | -8 | 0.26 | .
CCCCCn1c(SCCc2ccccc2)nc2c1c(=O)[nH]c(=O)n2C | 0.38 | 7 | 18 | . | 3
CNc1cc(CSC)nc(SCc2ccc(Cl)cc2Cl)n1 | 0.78 | 85* | 34 | . | 11
Cc1cc(C)c2[nH]c(=O)c(C(c3nnnn3Cc3ccc4c(c3)OCO4)N3CCC(C)CC3)cc2c1 (stereo not drawn) | -0.71 | -3 | -50 | -1.7 | 76*
CC(C)c1ccc2c(c1)C1(NN=C(c3ccccc3)S1)C(=O)N2 (stereo not drawn) | 0.0027 | 16 | -19 | -1.3 | 99*
COCC(=O)NC1CC2CCC(C1)N2C(=S)Nc1ccccc1C(=O)OC (stereo not drawn) | 0.67 | -8 | -12 | 0.062 | 1
Cc1ccc2nc(-c3ccccc3O)c(Nc3ccc4c(c3)OCCO4)n2c1 | 0.45 | 13 | -255 | 0.13 | 13
CCc1c(O)c(-c2ccccc2)c(=O)n(-c2ccccn2)c1-c1ccccc1 | 0.42 | . | 2 | . | .
CCOC(=O)Nc1ccc(OC)cc1S(=O)(=O)N1CCCCC1 | 0.45 | 2 | 7 | . | -1
OCCC1CN(C2CCN(c3ccccc3F)CC2)CCN1Cc1ccccc1 (stereo not drawn) | 0.24 | -10 | -34 | . | 80*
Clc1ccc(Cn2cccc2C2=NCCO2)cc1 | . | 22 | 16 | 0.083 | 1
N#Cc1nc(-c2ccco2)oc1NCc1ccccc1Cl | -0.4 | . | -56 | -0.51 | .
O=c1c2cc(Cl)ccc2nc(-c2ccc([N+](=O)[O-])cc2)n1O | 49* | 19 | -3 | 3.5* | -12
C=CCN1C(=O)C(C)S/C1=N\S(=O)(=O)c1ccc(Cl)cc1 (stereo not drawn) | 0.96 | 7 | 17 | 0.41 | 52*
Cc1ccsc1/C=N/Nc1nc(=O)[nH]nc1C | 0.77 | 70* | 2 | -0.39 | 3
CCOC(=O)C1=C(C)NC(C)=C(C(=O)OCC)C1C(=O)OCC(=O)NC(C)C | 0.77 | 5 | -73 | 0.053 | -1
SMILES | Cl transport mod | WT yeast gro inh | Calpain2 inh | ROMK mod | Lmaj promast
COc1cccc(C2=NN(C(=O)c3cccs3)C(O)(C(F)(F)F)C2)c1 (stereo not drawn) | 1.4 | 6 | 1 | . | 14
N#C/C(=C/c1ccc(-c2ccccc2)o1)c1nc(-c2cccs2)cs1 | -1 | 3 | -19 | -5.3* | -7
Cc1ccc(NC(=O)OCCN2CCN(Cc3ccccc3)CCC2=O)cc1 | -1.8 | -11 | -39 | -0.42 | 74*
Cc1cccc(C(=O)N(c2ccccn2)C(C)c2ccco2)c1 (stereo not drawn) | -0.27 | 2 | -10 | 0.3 | 56*
COc1ccc(C(=O)O)cc1S(=O)(=O)N(C)C | -0.38 | -12 | -13 | -0.13 | 5
O=C(Nc1ccccc1N1CCOCC1)C1CCN(S(=O)(=O)c2cccc(C(F)(F)F)c2)CC1 | 0.45 | -3 | -1 | -0.088 | 66*
NNc1ccc(Cc2ccc(Cl)cc2Cl)nn1 | -0.49 | 3 | -11 | -0.15 | 91*
